Tau filament bind – binds recombinant human tau filaments. Potency, µM (top dose mostly 57.1 µM), inactives show at the top dose activity change, negative = inhibition. P10636. AID 596. recombinant tau filaments, thioflavin S fluorescence, 15 h; filaments grown with octadecylsulfate alongside compound. hit rate 2% among 71,000;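 also: potency is read from the fitted curve at half-maximal effect; % is scaled to controls: 0 for no effect and ±100 for the full control effect; actives lower thioflavin S fluorescence by blocking filaments or displacing dye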
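Quantitative HTS: thioflavine S signal from ODS-induced tau filaments, excited at 450 nm, emission 510 nm. Conditions: 1 uM tau, 30 uM ODS, 15 h at 37 C, pH 7.4.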
UbGFP stabilizer – inhibits proteasome, raising ubiquitin-GFP reporter fluorescence. Potency, µM (top dose mostly 45.9 µM), for inactives: at the highest dose activation (GFP accumulation), most hits filed as activators. 67,000 tested, under 10 active. Ubiquitin-GFP reporter cells, proteasome inhibition, GFP fluorescence; response scale: untreated = 0%, 10 µM MG-132 = 100%; active = well fitted activation curve with a large enough effect, not every such curve was filed as active; inconclusive = small, poorly fitted or top-dose-only effect, or another doubt; inactive = no such curve, though single readings can be large or run the other way; also: potency is read from the fitted curve at half-maximal effect
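GFP accumulation read-out: laser plate cytometry counting ubiquitin(G76V)-GFP-expressing U2OS cells after 4 hr compound exposure at 37 °C. Titrations spanned 46 uM to 2.9 nM; 0% = basal, 100% = 10 uM MG-132; concentration-response curves fitted.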
Epigenetic mod – derepresses silenced GFP locus in mouse C127i cells; mouse C127i GFP locus derepression, cytometry, 30 h; Potency, µM (titrated, usually from 46.1 µM), without a hit: at the highest dose GFP derepression (activation); hit rate 0.09% among 68,000; AID 597; also: % of control where 0% means no effect
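Locus derepression in mouse mammary C127i cells whose integrated CMV-GFP reporter is normally silent; GFP expression after 30 h compound treatment was quantified by counting fluorescent cells.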
15-hLO inh – 15-hLO (ALOX15) enzyme inhibition; P16050; purified 15hLO-1, xylenol orange hydroperoxide absorbance; Potency, µM (top dose mostly 57.1 µM), without a hit: at the highest dose activity change, negative = inhibition, hits mostly inhibitors; hit rate 1.4% among 74,000; AID 887; also: potency is read from the fitted curve at half-maximal effect; % is scaled to controls: 0 for no effect and ±100 for the full control effect; nearly all actives have a fitted effect of over 55% in size
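Quantitative HTS in 25 mM Hepes pH 7.5 containing 0.01% Triton X-100: human 15hLO-1 at 40 nM, arachidonic acid at 50 uM, 6 min turnover. Product quantified via ferrous oxidation/xylenol orange, 573:405 nm absorbance ratio.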
ALOX15B inhib – blocks human 15-lipoxygenase 2 activity. O15296. purified 15hLO-2, xylenol orange hydroperoxide absorbance. Potency, µM (doses to about 57.1 µM), for the others: at the highest dose activity change, negative = inhibition, actives largely listed as inhibitors. hit rate 0.56% among 110,000. AID 881; also: potency is read from the fitted curve at half-maximal effect; % is scaled to controls: 0 for no effect and ±100 for the full control effect; nearly all actives have a fitted effect of over 60% in size
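Purified human 15hLO-2 (50 nM) preincubated 15 min with compound, then 45 uM arachidonic acid for 90 min at RT in 25 mM Hepes pH 7.5, 0.01% Triton X-100. Hydroperoxide detected by Fe-xylenol orange; 573/405 nm absorbance ratio.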
HBB splicing – alters splicing of the hemoglobin beta chain; HBB splicing reporter cell assay, activation; EGFP reporter with mutant IVS2-654 intron; response scale: normalised to 500 nM splice-correcting PNA; Potency, µM (top dose mostly 46.1 µM), for inactives: at the top dose activation, hits mostly activators; hit rate 0.06% among 65,000; AID 925; also: potency is read from the fitted curve at half-maximal effect; 0% is about no effect
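Compounds were applied for 2 days to HeLa EGFP-654 cells, 500/well in Optimem with 2% FCS. The reporter's EGFP is disrupted by mis-splicing of beta-globin intron IVS2-654. Readout: summed well GFP fluorescence from 488 nm laser scanning; reference was 500 nM antisense […] 654 PNA.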
Tau ThS bind – tau filament binding by ThS displacement. shares compounds with Tau filament bind. recombinant tau filaments, Thioflavin S fluorescence displacement. Potency, µM. hit rate 40% among 60. AID 911; calls by dose curve
aSyn ThS bind – alpha-synuclein fibril binding by ThS displacement | recombinant alpha-synuclein fibrils, ThS fluorescence displacement | Potency, µM | hit rate 40% among 60 | shares compounds with Tau filament bind; calls by dose curve
Abeta ThS displ – amyloid beta fibril binding by ThS displacement | hit rate 50% among 60 | shares compounds with Tau filament bind | Potency, µM | Abeta1-42 fibrillization, thioflavin S fluorescence, overnight 37 C; calls by dose curve
Target sequence (P05067 whole entry, looked up): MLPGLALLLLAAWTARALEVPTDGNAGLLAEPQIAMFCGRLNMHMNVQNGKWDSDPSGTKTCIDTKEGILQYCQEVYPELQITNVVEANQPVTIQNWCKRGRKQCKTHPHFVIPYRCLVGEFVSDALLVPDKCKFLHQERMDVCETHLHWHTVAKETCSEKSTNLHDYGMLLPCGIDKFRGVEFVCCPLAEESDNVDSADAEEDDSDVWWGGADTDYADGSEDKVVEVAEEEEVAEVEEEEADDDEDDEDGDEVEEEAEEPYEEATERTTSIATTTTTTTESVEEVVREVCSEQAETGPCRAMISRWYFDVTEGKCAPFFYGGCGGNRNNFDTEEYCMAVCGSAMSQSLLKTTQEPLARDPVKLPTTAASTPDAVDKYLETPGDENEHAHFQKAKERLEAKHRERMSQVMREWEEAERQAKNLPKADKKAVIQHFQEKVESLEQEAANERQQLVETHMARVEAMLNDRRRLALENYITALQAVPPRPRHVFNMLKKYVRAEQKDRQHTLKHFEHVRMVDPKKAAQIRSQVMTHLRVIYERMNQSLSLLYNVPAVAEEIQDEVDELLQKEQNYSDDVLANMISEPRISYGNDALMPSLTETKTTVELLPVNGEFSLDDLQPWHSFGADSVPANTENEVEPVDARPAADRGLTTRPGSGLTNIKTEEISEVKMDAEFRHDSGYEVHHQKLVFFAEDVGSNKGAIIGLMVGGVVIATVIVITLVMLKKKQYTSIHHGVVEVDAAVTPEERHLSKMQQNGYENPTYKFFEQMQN
* = called active by the depositor; ! = not confirmed by another sample; [ ] = remark or other dose. The list is not random: actives were taken first. Their share in the collection is about 2.3%. Unless noted, calls follow the shape of the dose curve; as a rule, active = well fitted curve in the direction sought with a large enough effect; inconclusive = small, poorly fitted or top-dose-only effect, or another doubt; inactive = no such curve, though single readings can be large; an effect the other way counts as inactive or inconclusive.

Screening CC(=O)c1ccc2c(c1)C1C=CCC1C(c1ccncc1)N2 (centres undefined) returned ALOX15B inhib -23%.
Screening Cc1c(C(C)(C)C)c(C=S)n2ccccc12 returned ALOX15B inhib 16µM*.
For CC(=O)O[C@@H]1CC[C@]2(C)[C@H]3CC[C@]4(C)[C@H](C[C@H]5CCCC[C@@]54C(C)=O)[C@@H]3CC(=O)[C@@]2(O)C1 the results were Tau filament bind 17%, UbGFP stabilizer -4% and Epigenetic mod -5%[9.22 µM].
`O=C(C1CCCN(S(=O)(=O)c2cccc3nonc23)C1)N1CCC(Cc2ccccc2)CC1` (centres undefined) gave Tau filament bind 3.2µM*, UbGFP stabilizer -1%, Epigenetic mod 0%, 15-hLO inh inconclusive, ALOX15B inhib -1%, HBB splicing -2%, Tau ThS bind inconclusive, aSyn ThS bind inactive and Abeta ThS displ inactive.
`Cc1ccccc1Cn1ccc(NC(=O)c2cnn3c(C(F)(F)F)cc(-c4ccco4)nc23)n1` gave Tau filament bind 2.5µM*, UbGFP stabilizer -7%, Epigenetic mod 3%, 15-hLO inh -11%, ALOX15B inhib 0%, HBB splicing -1%, Tau ThS bind inconclusive, aSyn ThS bind 2.6µM* and Abeta ThS displ 6.7µM*.
`O=C(O)c1ccc(/C=N\N=C2c3ccccc3-c3ccccc32)cc1` gave Tau filament bind -21%[11.4 µM], UbGFP stabilizer -9%[9.17 µM], Epigenetic mod 0%[9.22 µM], 15-hLO inh -9%[11.4 µM], ALOX15B inhib -8%[11.4 µM] and HBB splicing 4%[9.22 µM].
`CC(=O)OC(C(=O)c1ccccc1)c1ccccc1` (centres undefined) gave Tau filament bind 8%, 15-hLO inh -2%, ALOX15B inhib -6% and HBB splicing 1%.
`O=c1cc(-c2cccc(O)c2)oc2cc(O)ccc12` gave Tau filament bind -2%, UbGFP stabilizer 10%, Epigenetic mod 5%[9.22 µM], 15-hLO inh 2%[25.6 µM] and ALOX15B inhib -4%.
For Cc1nc(NC2CCCCC2)c2nc(-c3ccccc3)n(CCCN3CCOCC3)c2n1 the results were Tau filament bind 68%, UbGFP stabilizer 7%, 15-hLO inh 32µM*, ALOX15B inhib 13% and HBB splicing -2%.
Screening COc1ccc2nc(N=Nc3ccc(N(C)C)cc3)sc2c1 returned ALOX15B inhib -26%, Tau ThS bind 0.1µM*, aSyn ThS bind inactive and Abeta ThS displ 0.1µM*.
Screening O=C(NCc1ccc2c(c1)OCO2)c1cccc(C(=O)NCc2ccc3c(c2)OCO3)c1 returned Tau filament bind 7%, UbGFP stabilizer 4%, Epigenetic mod -3%, 15-hLO inh -21%, ALOX15B inhib 0% and HBB splicing -2%.
`Cc1cc(=O)oc2c(C(=O)/C=C/c3ccccc3)c(O)ccc12` gave ALOX15B inhib -5%.
C=CCOC(=O)C(C#N)c1nc2ccccc2nc1N1CCN(c2ccccc2OC)CC1 (centres undefined) was read as Tau filament bind 2.5µM*, UbGFP stabilizer -4%, Epigenetic mod 4%, 15-hLO inh -11%, ALOX15B inhib -17%, HBB splicing 0%[57.5 µM], Tau ThS bind 4µM*, aSyn ThS bind 1.4µM* and Abeta ThS displ 1.1µM*.
For CO/N=C(\C(=O)N[C@@H]1C(=O)N2C(C(=O)O)=C(CSc3nc(=O)c(O)nn3C)CS[C@@H]12)c1csc(N)n1 the results were Tau filament bind 5%, UbGFP stabilizer -2%, Epigenetic mod -2%, 15-hLO inh 7%, ALOX15B inhib 24% and HBB splicing 2%.
Screening O=C1c2ccccc2-c2onc3ccc(NCCCn4ccnc4)c1c23 returned Tau filament bind 0.13µM*, UbGFP stabilizer 3%, Epigenetic mod -5%, 15-hLO inh 22%, ALOX15B inhib 22%, HBB splicing 3%, Tau ThS bind 5.5µM*, aSyn ThS bind 3.2µM* and Abeta ThS displ 2.2µM*.
COCCCn1c(=N)c(C(=O)NCC2CCCO2)cc2c(=O)n3cccc(C)c3nc21 (centres undefined) was read as Tau filament bind 9%, UbGFP stabilizer 1%, Epigenetic mod 0%, 15-hLO inh -6%, Tau ThS bind inconclusive, aSyn ThS bind inconclusive and Abeta ThS displ inconclusive.
For CCNC(=O)c1cc2c(=O)n3cccc(C)c3nc2n(CCc2ccccc2)c1=N the results were Epigenetic mod 0%[20.6 µM] and ALOX15B inhib -6%.
`Cc1cc(C)c2nc(N3CCCC(C(=O)NCCN4CCOCC4)C3)sc2c1` (centres undefined) gave Tau filament bind -34%, UbGFP stabilizer 11%, Epigenetic mod -3%, 15-hLO inh 8%, ALOX15B inhib 20%, HBB splicing -1%, Tau ThS bind inactive, aSyn ThS bind inactive and Abeta ThS displ inactive.
Screening CCN1CCN(c2nc3ccccc3nc2C(C#N)C(=O)OC2CCCCC2)CC1 (centres undefined) returned Tau filament bind 0.79µM*, UbGFP stabilizer 2%, Epigenetic mod 0%, 15-hLO inh inconclusive, ALOX15B inhib 48%, HBB splicing 5%[57.5 µM], Tau ThS bind 2.8µM*, aSyn ThS bind 1.8µM* and Abeta ThS displ 1.4µM*.
For N#CC1=C2SCN(Cc3ccccc3)CN2C(=O)CC1c1cccs1 (centres undefined) the results were Tau filament bind 0%, UbGFP stabilizer 9%, 15-hLO inh inconclusive, ALOX15B inhib inconclusive and HBB splicing 0%.
For Nc1ncn([C@H]2O[C@@H](CO)[C@@H](O)[C@@H]2O)c(=O)n1 the results were Tau filament bind 7%[25.6 µM], UbGFP stabilizer 1%[20.5 µM], Epigenetic mod 3%[20.6 µM], 15-hLO inh 9%[25.6 µM], ALOX15B inhib 2%[25.6 µM] and HBB splicing -1%[20.6 µM].
COc1cc(OC)c(/C=C2/C(=O)Nc3ccccc32)c(OC)c1 was read as Tau filament bind -29%, UbGFP stabilizer -3%, Epigenetic mod -1%, 15-hLO inh -6%, ALOX15B inhib -14%, HBB splicing -2%, Tau ThS bind inactive, aSyn ThS bind inactive and Abeta ThS displ inactive.
`c1csc(CNc2nc3ccccc3n2CCN2CCOCC2)c1` gave Tau filament bind 0%, UbGFP stabilizer 0%, Epigenetic mod -1%, 15-hLO inh 9%, ALOX15B inhib 5% and HBB splicing 0%[57.5 µM].
`c1cc2c3c(cccc3c1)NC1(CCCCCC1)N2` gave Tau filament bind 2.5µM*, UbGFP stabilizer -3%, Epigenetic mod 0%, 15-hLO inh -7%, ALOX15B inhib inconclusive, HBB splicing -1%, Tau ThS bind inconclusive, aSyn ThS bind 6.3µM* and Abeta ThS displ 2.2µM*.

Bioassay records from PubChem.
